# Bioassay records deposited in PubChem by Broad Institute.
# Sampled rows, rich in hits. Any-hit rate of the full collection: about 2.8%.
# HIV Env fusion: inhibitors of HIV-1 Env-driven cell-cell fusion, primary screen, HeLa-JRFL effector, CEM21 target cells, luciferase; inhibition, % at 12.3 µM; hit rate 1.1% among 360,000; AID 651610, 2012;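 active = mean replicate inhibition score of at least 50 and every replicate individually at or above 50; inconclusive = only one of the two criteria met; inactive = mean below 50 and not all replicates reaching 50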
# LMP1 NFkB inh: EBV LMP1-driven NF-kappaB luciferase reporter inhibitors, primary screen, cell-based, luminescence, single point. AID 504558, 2011. LMP1-induced NF-kappaB luciferase reporter cells. inhibition, % at 12.5 µM. hit rate 0.69% among 350,000; in the data active = inhibition above about 41%; inconclusive = no clear call, values can overlap the other calls
# PAX8 inh HTS: inhibitors of PAX8-driven TPO luciferase reporter, primary screen, RMG-I cells, single concentration; hit rate 1.2% among 360,000; inhibition, % at 12.6 µM; AID 652154, 2013; SteadyGlo, 24 h;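 active = mean replicate inhibition at least 60% with every replicate also reaching 60%; inconclusive = only one of the two criteria is met; inactive = mean below 60% and not all replicates reaching 60%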;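 note: luciferase light reporting Pax8 driven TPO promoter activity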
# Shn3 3UTR inh: reduction of Shn3 3'UTR firefly luciferase signal, primary screen, Schnurri-3 inhibitor project, cell-based, Clone20 osteoblasts, set 2 | Clone20 osteoblast Shn3 3'UTR firefly luciferase, 24 h | inhibition, % at 12.5 µM | hit rate 0.52% among 360,000 | AID 588674, 2011;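 active = mean inhibition of at least 75% with every replicate also reaching 75%; inconclusive = mean inhibition at least 75% but some replicate below; inactive = mean inhibition below 75%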
# N-glyco inh: increase of ERlucT glycosylation luciferase signal, primary screen, N-linked glycosylation inhibitor project, D54 ERlucT cells, luminescence, set 2; D54 ERlucT glycosylation luciferase reporter, 24 h; percent of 100 nM tunicamycin response; reporter increase, % at 12.5 µM; hit rate 0.23% among 360,000; AID 588692, 2011;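 active = mean luciferase reporter signal, scaled so untreated is 0 and the glycosylation-blocking control 100, at or above a set limit in every replicate; inconclusive = mean reaches the limit but not every replicate does; inactive = mean below the limit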;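 note: luciferase carries N-glycosylation sites so blocking glycosylation raises the light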
# NSD2 inh: NSD2 histone methyltransferase inhibitors, primary screen, biochemical, AlphaScreen, single concentration, set 2. NSD2 peptide methylation, 120 min. inhibition, % at 12.5 µM. Histone-lysine N-methyltransferase NSD2 (Homo sapiens), O96028. AID 743445, 2014. hit rate 0.54% among 310,000; in the data active = inhibition above about 50%
# Target sequence (O96028 whole entry, looked up): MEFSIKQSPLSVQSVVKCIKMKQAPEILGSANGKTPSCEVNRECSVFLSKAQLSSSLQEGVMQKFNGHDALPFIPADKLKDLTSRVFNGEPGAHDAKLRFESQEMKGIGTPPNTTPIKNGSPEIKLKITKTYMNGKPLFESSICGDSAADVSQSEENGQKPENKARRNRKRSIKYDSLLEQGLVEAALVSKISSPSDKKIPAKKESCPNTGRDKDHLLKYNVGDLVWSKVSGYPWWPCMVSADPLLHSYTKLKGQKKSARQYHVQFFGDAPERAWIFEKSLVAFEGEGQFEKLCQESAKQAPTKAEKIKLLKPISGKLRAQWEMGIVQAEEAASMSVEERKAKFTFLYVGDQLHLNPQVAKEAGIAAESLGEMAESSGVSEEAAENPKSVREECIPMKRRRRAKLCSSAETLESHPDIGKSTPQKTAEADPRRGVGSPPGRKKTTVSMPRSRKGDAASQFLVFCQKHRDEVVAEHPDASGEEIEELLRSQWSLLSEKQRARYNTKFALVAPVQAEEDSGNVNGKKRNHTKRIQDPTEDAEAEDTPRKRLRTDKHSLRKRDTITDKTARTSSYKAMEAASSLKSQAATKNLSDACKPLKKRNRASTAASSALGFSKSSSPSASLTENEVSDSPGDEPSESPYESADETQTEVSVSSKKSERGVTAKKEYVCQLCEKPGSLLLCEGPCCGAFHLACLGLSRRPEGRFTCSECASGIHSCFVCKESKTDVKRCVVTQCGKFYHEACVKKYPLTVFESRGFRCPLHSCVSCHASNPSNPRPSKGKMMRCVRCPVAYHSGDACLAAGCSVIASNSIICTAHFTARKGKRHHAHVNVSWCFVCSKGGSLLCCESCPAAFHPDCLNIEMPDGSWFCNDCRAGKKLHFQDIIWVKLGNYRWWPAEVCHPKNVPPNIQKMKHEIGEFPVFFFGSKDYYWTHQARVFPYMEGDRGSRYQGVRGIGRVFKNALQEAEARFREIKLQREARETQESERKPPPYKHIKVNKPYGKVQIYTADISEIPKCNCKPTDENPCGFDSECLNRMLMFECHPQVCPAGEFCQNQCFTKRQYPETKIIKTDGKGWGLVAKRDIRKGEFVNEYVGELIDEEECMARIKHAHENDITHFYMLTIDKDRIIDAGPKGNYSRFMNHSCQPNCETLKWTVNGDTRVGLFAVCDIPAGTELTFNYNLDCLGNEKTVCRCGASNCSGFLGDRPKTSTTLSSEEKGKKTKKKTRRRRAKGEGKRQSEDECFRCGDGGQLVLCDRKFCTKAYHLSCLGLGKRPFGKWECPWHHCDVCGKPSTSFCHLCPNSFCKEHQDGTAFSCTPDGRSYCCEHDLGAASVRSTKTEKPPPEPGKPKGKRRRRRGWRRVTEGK
# Hits are given with their value; – = inactive; ? = inconclusive; · = no result shown; [ ] = remark or other dose.
SMILES,HIV Env fusion,LMP1 NFkB inh,PAX8 inh HTS,Shn3 3UTR inh,N-glyco inh,NSD2 inh
C[C@@H]1CCCCO[C@H](CN(C)C(=O)Nc2cccc3ccccc23)[C@@H](C)CN([C@H](C)CO)C(=O)c2cc(NS(=O)(=O)c3ccc(Cl)cc3)ccc2O1,–,·,–,·,·,·
COc1c(Cl)cc(Cl)cc1/C=C/C(=O)c1ccc(NC(=O)c2cccs2)cc1,–,–,81,–,–,–
COc1ccc(-n2c(C)c([N+](=O)[O-])c3ccc(O)c(CN(C)C)c32)cc1,·,70,·,–,–,–
C(=Cc1nc2ccccc2o1)c1ccc2c(c1)OCO2,–,45,–,–,–,–
CC(=NNc1cc(C)c2ccccc2n1)c1ccccn1,–,·,95,·,·,–
Cc1ccccc1N1CCN(C2=NC(=O)/C(=C\c3cccs3)S2)CC1,–,–,–,–,–,–
CCN(CC(=O)Nc1cc(Cl)ccc1C)C(=O)C1CCN(c2ncnc3sc(C)c(C)c23)CC1,60.6,–,–,–,–,–
CO[C@H]1CN(C)C(=O)c2cc(NS(=O)(=O)c3ccccc3F)ccc2OC[C@H](C)NC[C@@H]1C,–,·,·,·,·,·
COc1cccc(S(=O)(=O)N[C@H]2C=C[C@H](CC(=O)NC3CCC3)O[C@@H]2CO)c1,–,·,–,·,·,·
C=CCn1c(SCCN2CCOCC2)nc2c1c(=O)[nH]c(=O)n2C,–,–,–,–,–,–
Cc1cc(F)ccc1S(=O)(=O)Nc1ccccc1C(=O)Nc1ncn[nH]1,·,–,·,–,–,·
CN(C)Cc1cn(CC[C@@H]2CC[C@H](N)[C@H](CO)O2)nn1,63.1[16.7 µM],·,–,·,·,·
c1cncc(-c2noc(C34CC5CC(CC(C5)C3)C4)n2)c1,–,–,–,–,–,–
CCc1cccc(NC(=O)c2cc(S(=O)(=O)N(C)C)ccc2N2CCCC2)c1,–,–,–,–,38.6,–
Cc1ccc(S(=O)(=O)N(C)C[C@H]2Oc3cc(C#Cc4ccncc4)ccc3S(=O)(=O)N([C@@H](C)CO)C[C@@H]2C)cc1,·,·,103,·,·,·
C[C@@H]1CN([C@@H](C)CO)C(=O)Cc2cc(N(C)C)ccc2O[C@@H]1CN(C)Cc1ccc(C(=O)Nc2ccccc2N)cc1,–,·,76,·,·,·
Cc1sc2ncnc(N3CCC(C(=O)N(C)CC(=O)Nc4cccc(F)c4)CC3)c2c1C,–,–,–,–,–,–
Cc1ccc(NS(=O)(=O)c2cc(C(=O)N(C)C3CCN(C)CC3)ccc2Cl)cc1Cl,75,–,–,–,–,–
COc1ccc(S(=O)(=O)N(C)C[C@@H]2Oc3ncc(-c4ccccc4)cc3C(=O)N([C@H](C)CO)C[C@@H]2C)cc1,–,·,·,·,·,·
O=C(NCc1cc(C(F)(F)F)cc(C(F)(F)F)c1)C1CC(c2c(Cl)cccc2Cl)=NO1 (stereo not drawn),–,–,–,–,–,·
C[C@@H]1CN([C@H](C)CO)C(=O)c2cc(NC(=O)Nc3ccc(C(F)(F)F)cc3)ccc2O[C@@H](C)CCCCO[C@H]1CN(C)Cc1ccc(Cl)c(Cl)c1,–,·,91,·,·,·
CCOC(=O)c1cc(-c2ccccc2C)nn1Cc1cc(C)no1,–,58,–,–,–,·
CCCCC(=O)NC(c1ccccc1Cl)c1ccc2cccnc2c1O (stereo not drawn),–,72,85,88,–,·
O=P(NC1CCCCC1)(c1ccccc1)c1ccccc1,–,–,–,–,–,–
C[C@@H]1CCCCO[C@@H](CN(C)C(=O)Nc2ccc(C(F)(F)F)cc2)[C@H](C)CN([C@H](C)CO)C(=O)c2cc(NS(=O)(=O)c3ccc(Cl)cc3)ccc2O1,–,·,88.5,·,·,·
SMILES,HIV Env fusion,LMP1 NFkB inh,PAX8 inh HTS,Shn3 3UTR inh,N-glyco inh,NSD2 inh
O=C(O)CCCN1C(=O)/C(=C\c2ccco2)SC1=S,–,–,–,–,–,101
O=C(C[C@H]1C=C[C@@H](NC(=O)CN2CCOCC2)[C@H](CO)O1)NCCc1ccccc1,–,·,–,·,·,·
C=CCOc1ccc(/C=C/C(=O)OCC(=O)NC2CCCCCCC2)cc1,60,–,–,–,–,–
CS(=O)(=O)N1CC2(C1)[C@H](c1ccccc1)[C@H](CO)N2CC1CC1,·,·,–,·,·,·
COCCNC(=O)C[C@H]1CC[C@H]2[C@@H](COc3ccc(NC(=O)c4ccno4)cc3C(=O)N2C)O1,·,·,–,·,·,·
Cc1ccc(Cn2ncc3c(N4CCN(c5ccc(C)cc5)CC4)ncnc32)cc1,91,–,·,–,–,–
O=C(Cn1ncc(Cl)c(Cl)c1=O)N1CCc2ccccc21,–,–,66,–,–,·
COc1ccc(CN2[C@H](CO)[C@H]3c4ccccc4NC[C@H]32)cc1,·,·,96,·,·,·
N#C[C@H]1[C@@H](c2ccc(C#Cc3ccccc3F)cc2)[C@@H](CO)N1C(=O)C1CC1,–,·,–,·,·,·
Cc1cccc(N2CCN(C(=O)CNC(=O)C3CCCCC3)CC2)c1C,55.6,–,–,–,–,–
Cc1ccc(NC(=O)CC2SC3=NCCN3C2=O)cc1 (stereo not drawn),–,–,·,–,–,–
COc1ccc(-c2ccc3c(c2)[C@@H]2[C@@H](CCN2S(=O)(=O)c2ccc(F)cc2)[C@H](CO)N3C)cc1,·,·,62,·,·,·
COCCCN=C1NN=C(c2cc(C)n(-c3ccccc3)c2C)CS1,–,–,–,–,–,·
Cc1ccc(C)c(CSC2=NCCN2C(=O)Cc2ccc([N+](=O)[O-])cc2)c1,–,–,95,–,–,–
CCN(CCNC(=O)C1CCN(Cc2nc(-c3cccc(Cl)c3)oc2C)CC1)c1ccccc1,55.3,–,·,–,–,–
Cc1ccc(C(=O)NNc2ncnc3c2cnn3C)cc1,–,–,–,–,–,–
Cc1cc(C(=O)CSc2nnc3ccccn23)c(C)n1-c1ccccc1,61,81,81,–,–,–
CN(C[C@@H](Cc1cccc2ccccc12)N(C[C@H](Cc1ccccc1)N(CCc1ccccc1)N=O)N=O)N=O,–,–,–,–,–,·
COc1ccccc1C#Cc1ccc2c(c1)O[C@H](CN(C)Cc1cncnc1)[C@@H](C)CN([C@@H](C)CO)S2(=O)=O,–,·,–,·,·,·
Cc1cccc2c1NC(=O)C2=O,–,–,–,–,–,–
C[C@@H]1CN([C@H](C)CO)C(=O)c2cc(NC(=O)Nc3ccccc3)ccc2O[C@@H](C)CCCCO[C@H]1CN(C)C(=O)C1CCCCC1,–,·,–,·,·,·
C[C@H](CO)N1C[C@H](C)[C@H](CN(C)Cc2ccc3c(c2)OCO3)Oc2ccc(NC(=O)c3ccncc3)cc2C1=O,–,·,–,·,·,·
Cc1ccc(S(=O)(=O)N(C)C[C@@H]2Oc3ncc(/C=C/c4ccccc4)cc3C(=O)N([C@H](C)CO)C[C@@H]2C)cc1,75[16.7 µM],·,·,·,·,·
COc1ccc(Cl)cc1C(=O)NNC(=S)NC(=O)c1cc(-c2ccc(Cl)cc2)nc2ccccc12,94,–,·,–,–,–
O=C1CCCn2cc(nn2)COC[C@H](Cc2ccccc2)N1,–,·,–,·,·,·
Cc1sc(NC(=O)c2sc3nc4c(C)cccc4cc3c2N)c(C#N)c1C,–,–,·,–,–,·
C[C@H](CO)N1C[C@H](C)[C@H](CN(C)Cc2ccc(C(F)(F)F)cc2)Oc2ccc(NC(=O)C3CCCCC3)cc2C1=O,–,·,·,·,·,·
Clc1ccc2c(NCCNC3CCCCC3)ccnc2c1,–,–,–,–,–,·
